Data: PubChem BioAssay (NCATS)
Where “and” joins values, the source holds several entries; their conditions need not be identical. Equal entries are not always repeated. Inconclusive results are not listed. Where a call stands in place of a potency, no number is given. Calls of active or inactive are those of the source. Unless noted, calls follow the shape of the dose curve; as a rule, active = well fitted curve in the direction sought with a large enough effect; inconclusive = small, poorly fitted or top-dose-only effect, or another doubt; inactive = no such curve, though single readings can be large; an effect the other way counts as inactive or inconclusive.

Columns and labels:
[1] = qHTS assay for small molecule antagonists of retinoid X receptor alpha signaling (AID 588546; active = well fitted inhibition curve with a large enough effect in the signal ratio, with a control signal flat, not every such curve was filed as active; the % refers to the signal ratio;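 also: cells stimulated with 9-cis-retinoic acid as agonist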); conditions: HEK293T RXRa-UAS-bla, beta-lactamase ratio, antagonist mode; measured here: W530 green channel, cytotoxicity proxy
Summary of the method: (§1)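 Beta-lactamase reporter inhibition, read as CCF4 fluorescence ratio (ex 405, em 460/530 nm) after 2 h at RT. HEK293T UAS-bla cells, 2500/well, were stimulated with 9-cis-RA at 500 or 100 nM final alongside test compound for 18 h at 37 C.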

[2] = target: Retinoic acid receptor RXR-alpha (Homo sapiens) (UniProt P19793); assay: as above; conditions: HEK293T RXRa-UAS-bla, beta-lactamase ratio, antagonist mode
Summary of the method: as §1

[3] = target: Thyroid hormone receptor beta (Homo sapiens) (UniProt P10828); assay: qHTS assay for small molecule antagonists of thyroid hormone receptor beta signaling (AID 588547; active = well fitted inhibition curve with a large enough effect in the signal ratio, with a control signal flat, not every such curve was filed as active; the % refers to the signal ratio;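 also: cells stimulated with 0.4 nM T3 agonist during compound exposure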); conditions: TR-UAS-bla HEK293, beta-lactamase ratio, antagonist mode, 18 h
Summary of the method: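 Inhibition of T3-driven (0.4nM final) beta-lactamase reporter activity was measured over 0.59 nM to 92 uM compound after 18 h at 37 C. The cells were GripTite HEK293 TR-UAS-bla in charcoal/dextran-stripped serum, with CCF4 ratio read-out and IC50 from Hill fits.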

[4] = target: Voltage-gated inwardly rectifying potassium channel KCNH2 (Homo sapiens) (UniProt Q12809); assay: qHTS Assay for Small Molecule Inhibitors of the Human hERG Channel Activity (AID 588834);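 also: top concentration of the series differs between compounds; lower thallium flux fluorescence means stronger hERG block; nearly all actives have a fitted effect of over 50% in size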
Summary of the method: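 hERG block measured as reduced thallium-dye (FluxOR) fluorescence after stimulation buffer addition, read over 2 min. Cells were hERG-BacMam-transduced U2OS exposed to compound ~10 min […]; concentration-response fitted with Hill equation for AC50.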

[5] = target: Luciferin 4-monooxygenase (Photinus pyralis) (UniProt P08659); assay: Biochemical firefly luciferase enzyme assay for NPC (AID 624030);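 also: purified P. pyralis luciferase at 10 nM with luciferin and ATP substrate; nearly all actives have a fitted effect of over 70% in size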
Summary of the method: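 Direct inhibition of firefly luciferase enzyme (10 nM final, 50 mM Tris Acetate) assessed by luminescence within 5 minutes. Percent activity scaled between DMSO and PTC124 positive control, with concentration-effect curves classified by fit quality and response.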

[6] = qHTS assay for small molecule activators of the p53 signaling pathway (AID 651743; active = well fitted activation curve with a large enough effect in the signal ratio, not every such curve was filed as active; the % refers to the signal ratio); conditions: HCT-116 p53RE-bla, beta-lactamase FRET ratio, 16 h; activation: stronger effect = higher value
Summary of the method: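 A beta-lactamase reporter under p53 response element control, stably carried by HCT-116 cells, reported pathway activation. Test compounds were applied for 16 hours at 37 C, and fluorescence was measured 2 hours after adding the B/G FRET substrate.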

[7] = qHTS assay for small molecule activators of the nuclear factor-kappa B (NF-kB) signaling pathway (AID 651749; active = well fitted activation curve with a large enough effect in the signal ratio; the % refers to the signal ratio); conditions: NF-kB-bla ME-180 cells, beta-lactamase FRET ratio, 16 h; activation: stronger effect = higher value
Summary of the method: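 FRET-based beta-lactamase detection in ME-180 cells reports NF-kB response-element-driven transcription following overnight (16 hr) compound treatment.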

[8] = target: Tumor necrosis factor (Homo sapiens) (UniProt P01375); assay: qHTS assay to identify small molecules that stimulate Tumor Necrosis Factor-alpha (TNF-alpha) secretion (AID 651757; active = well fitted curve in the direction sought with a large enough effect in the signal ratio; the % refers to the signal ratio)
Summary of the method: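 Using 3000 THP-1 cells per well, compounds and controls were applied for 17 hrs at 37 C. Detection followed with two labeled anti-TNF-alpha antibodies (cryptate donor, XL665 acceptor) for 3 hr at room temperature, measured by TR-FRET.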

[9] = qHTS assay for environmental chemicals that activate the Aryl hydrocarbon Receptor (AhR) signaling pathway (AID 651777); conditions: 1A2-DRE human hepatoma cells, luciferase, 24 h; activation: stronger effect = higher value; also: nearly all actives have a fitted effect of over 15% in size
Summary of the method: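 Quantitative HTS in stably transfected human liver-derived cells whose luciferase gene sits downstream of the CYP1A2 promoter and dioxin response element. After 24 hr exposure at 37 C, One-Glo luminescence was measured.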

[10] = target: Peroxisome proliferator-activated receptor alpha (Homo sapiens) (UniProt Q07869); assay: qHTS assay for small molecule agonists of the peroxisome proliferator-activated receptor alpha (PPARalpha) signaling pathway (AID 651778); conditions: PathHunter PPARalpha complementation, chemiluminescence, 6 h; stronger effect = higher value
Summary of the method: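 Chemiluminescence from complemented enzyme reported PPARalpha activation in cells after 6 hr of compound treatment at 37 C. The detection reagent was incubated for 60 min at room temperature, and compounds were scored as agonists.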

[11] = target: Nuclear receptor ROR-gamma (Homo sapiens) (UniProt P51449); assay: qHTS assay for small molecule antagonists of the retinoid-related orphan receptor gamma (ROR-gamma) signaling pathway (AID 651802);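 also: CHO cells with doxycycline-induced ROR-gamma expression; luciferase reporter luminescence driven by ROR response element; nearly all actives have a fitted effect of over 60% in size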
Summary of the method: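 Doxycycline-induced reporter activity in engineered CHO cells (TET-inducible ROR, RORE-LUC) was measured by luminescence after 16hr compound exposure at 37C.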

[12] = qHTS assay for small molecule agonists of the antioxidant response element (ARE) signaling pathway measured by Nrf2-dependant transcriptional activity (AID 720636; active = well fitted curve in the direction sought with a large enough effect in the repeat runs; an effect the other way counts as inactive or inconclusive)
Summary of the method: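 Quantitative HTS format in HepG2 cells stably expressing an ARE-luciferase reporter; 16 hr compound treatment at 37 C, luciferase signal detected with ONE-Glo.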

[13] = qHTS assay for small molecule antagonists of the retinoid-related orphan receptor gamma (ROR-gamma) signaling pathway - cell viability counter screen (AID 720652; active = well fitted curve in the direction sought with a large enough effect in the repeat runs; an effect the other way counts as inactive or inconclusive;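 also: CHO reporter cells with doxycycline-induced ROR-gamma expression; compound exposure lasted 16 hr before ATP read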)
Summary of the method: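 ATP-based viability readout in the ROR-gamma reporter CHO cells after 16 hr compound exposure under doxycycline induction.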

[14] = qHTS assay for small molecule agonists of the antioxidant response element (ARE) signaling pathway measured by Nrf2-dependant transcriptional activity - cell viability counter screen (AID 720653; active = well fitted curve in the direction sought with a large enough effect in the repeat runs; an effect the other way counts as inactive or inconclusive); conditions: ARE-bla HepG2 viability, CellTiter-Glo ATP luminescence, 16 h; max response: stronger effect = lower value
Summary of the method: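 Cytotoxicity counter screen: intracellular ATP quantified by CellTiter-Glo luminescence in the same ARE-bla HepG2 plates, after 16 h compound exposure and a 2 h beta-lactamase substrate step.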

[15] = qHTS Assay for Identifying Gametocytocidal Compounds (AID 743244);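 also: actives lower the fluorescent signal which means gametocytes are killed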; conditions: P. falciparum 3D7 stage III-V gametocytes, alamarBlue, 72 h; max response: stronger effect = lower value
Summary of the method: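 Compounds are pinned into medium, gametocytes (stage III–V, 3D7, 20,000 cells/well) added, and plates held 72 h at 37 °C in 5% CO2. AlamarBlue follows for 24 h before fluorescence reading.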

[16] = qHTS assay for cell viability of HEK293 cells (AID 743288); conditions: ATP luminescence (CellTiter-Glo), 18 h; max response: stronger effect = lower value; also: nearly all actives have a fitted effect of over 50% in size
Summary of the method: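 Readout is luciferase-coupled ATP content (CellTiter-Glo luminescence, 30 min room temperature) as a measure of metabolically competent cells. Parental HEK293 cells were plated 5 h or more before compound addition, then treated 18 h at 37 C.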

[17] = qHTS assay for cell viability of the p53RE-bla HCT-116 cell line (AID 743292); also: nearly all actives have a fitted effect of over 55% in size
Summary of the method: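 Viability of compound-treated p53RE-bla HCT-116 cells is taken from ATP-dependent luciferase luminescence. Treatment lasts 16 h at 37 C after a 5 h settling period; detection follows 30 min at room temperature.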

[18] = P-glycoprotein substrates identified in KB-8-5-11 adenocarcinoma cell line, qHTS therapeutic library screen (AID 1346987); also: nearly all actives have a fitted effect of over 65% in size
Summary of the method: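 Human cervical adenocarcinoma KB-8-5-11 cells, selected in colchicine to over-express P-gp and assayed without it, were exposed for 72 h to titrated compounds. An ATP-based luminescent viability signal gave AC50.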

[19] = target: Cytochrome P450 2D6 (Homo sapiens) (UniProt P10635); assay: Cytochrome P450 family 2 subfamily D member 6 (CYP2D6) small molecule antagonists: luciferase biochemical (cell-free) qHTS assay (AID 1645840; active = well fitted curve in the direction sought with a large enough effect in the repeat runs; an effect the other way counts as inactive or inconclusive; also: nearly all actives have a fitted effect of over 55% in size)
Summary of the method: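 P450-Glo CYP2D6 system: proluciferin substrate converted by enzyme to luciferin, read by luminescence proportional to activity. Enzyme-substrate mix with compound 10 min at room temperature, then NADPH regeneration 1 h before detection reagent.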

[20] = target: Cytochrome P450 2C9 (Homo sapiens) (UniProt P11712); assay: Cytochrome P450 family 2 subfamily C member 9 (CYP2C9) small molecule antagonists: luciferase biochemical (cell-free) qHTS assay (AID 1645842; active = well fitted curve in the direction sought with a large enough effect in the repeat runs; an effect the other way counts as inactive or inconclusive; also: nearly all actives have a fitted effect of over 55% in size)
Summary of the method: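 P450-Glo CYP2C9 system: proluciferin substrate with enzyme in mix containing 0.4% BSA, 10 min at room temperature, then NADPH regeneration solution added and incubated 1 h at 37C. Detection reagent stopped reaction; luminescence read after 20 min as RLU.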

KB-3-1 = assay: Cytotoxic Profiling of Annotated Libraries Using Quantitative High-Throughput Screening (AID 1296008); conditions: Five cell lines viability, CellTiter-Glo ATP luminescence, 48-72 h; max response: stronger effect = lower value; also: nearly all actives have a fitted effect of over 60% in size
Summary of the method: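 Cytotoxicity was measured as CellTiter-Glo ATP luminescence, read after 10 min at room temperature. Compound treatment of the cells lasted 48 or 72 hr at 37 degrees Celsius in a qHTS format.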

[21] = Drug repurposing screens with cells derived from glioblastoma tumor samples (AID 1345199); conditions: GBM patient neurospheres viability, ATP luminescence, 48 h; Potency: tumour line A; series mostly up to 45.9 µM; also: nearly all actives have a fitted effect of over 40% in size
Summary of the method: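 Primary testing used CD133+ neurospheres from four GBM patients, seven concentrations, 48 h exposure and ATP-based viability; confirmation added three slower-growing patient lines.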

[22] = target: Nuclear receptor subfamily 1 group I member 2 (Rattus norvegicus) (UniProt Q9R1A7); assay: qHTS assay for small molecule activators of the rat pregnane X receptor (rPXR) signaling pathway (AID 651751; call rule not given here); conditions: rPXR reporter cells, luciferase (One-Glo), 24 h
[23] = qHTS assay for small molecule activators of the human pregnane X receptor (PXR) signaling pathway (AID 720659; call rule not given here)

Nuclear receptor subfamily 1 group I member 2 (Rattus norvegicus), sequence (Q9R1A7 whole entry, looked up): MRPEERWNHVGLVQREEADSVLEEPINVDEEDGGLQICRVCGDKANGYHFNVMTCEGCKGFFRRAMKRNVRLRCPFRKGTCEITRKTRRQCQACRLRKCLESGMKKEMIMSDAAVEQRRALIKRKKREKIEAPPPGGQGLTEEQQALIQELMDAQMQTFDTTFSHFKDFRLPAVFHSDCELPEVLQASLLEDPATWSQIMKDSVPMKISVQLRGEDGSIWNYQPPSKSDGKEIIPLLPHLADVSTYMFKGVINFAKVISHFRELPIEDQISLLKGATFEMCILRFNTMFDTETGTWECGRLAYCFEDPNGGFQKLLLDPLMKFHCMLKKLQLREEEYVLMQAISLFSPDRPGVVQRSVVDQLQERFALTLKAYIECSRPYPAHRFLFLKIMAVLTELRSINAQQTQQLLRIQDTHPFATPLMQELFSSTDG
Peroxisome proliferator-activated receptor alpha (Homo sapiens), sequence (Q07869 whole entry, looked up): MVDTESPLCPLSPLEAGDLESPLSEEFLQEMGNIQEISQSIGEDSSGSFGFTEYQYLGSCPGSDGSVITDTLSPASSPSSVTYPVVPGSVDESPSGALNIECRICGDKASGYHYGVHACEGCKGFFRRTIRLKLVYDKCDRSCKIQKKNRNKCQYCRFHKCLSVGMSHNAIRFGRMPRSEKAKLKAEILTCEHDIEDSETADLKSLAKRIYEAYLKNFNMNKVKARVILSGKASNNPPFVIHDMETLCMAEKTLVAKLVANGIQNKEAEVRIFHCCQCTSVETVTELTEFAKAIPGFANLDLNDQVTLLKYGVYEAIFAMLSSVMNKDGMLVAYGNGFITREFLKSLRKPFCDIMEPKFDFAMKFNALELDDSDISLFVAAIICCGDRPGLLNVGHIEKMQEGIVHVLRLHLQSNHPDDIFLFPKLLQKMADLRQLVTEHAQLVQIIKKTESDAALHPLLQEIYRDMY
Thyroid hormone receptor beta (Homo sapiens), sequence (P10828 whole entry, looked up): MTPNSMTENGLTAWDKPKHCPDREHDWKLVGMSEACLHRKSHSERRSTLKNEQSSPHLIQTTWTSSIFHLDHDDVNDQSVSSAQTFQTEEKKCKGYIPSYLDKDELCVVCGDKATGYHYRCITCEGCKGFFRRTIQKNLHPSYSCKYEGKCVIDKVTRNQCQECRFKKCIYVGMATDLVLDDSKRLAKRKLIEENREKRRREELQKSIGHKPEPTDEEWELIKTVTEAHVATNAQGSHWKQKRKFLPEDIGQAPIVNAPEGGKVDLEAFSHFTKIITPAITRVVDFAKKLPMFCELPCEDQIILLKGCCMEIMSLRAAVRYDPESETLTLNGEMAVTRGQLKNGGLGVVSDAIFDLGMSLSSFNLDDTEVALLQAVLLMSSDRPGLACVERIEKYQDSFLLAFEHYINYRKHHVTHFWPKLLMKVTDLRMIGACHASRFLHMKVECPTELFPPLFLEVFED
Tumor necrosis factor (Homo sapiens), sequence (P01375 whole entry, looked up): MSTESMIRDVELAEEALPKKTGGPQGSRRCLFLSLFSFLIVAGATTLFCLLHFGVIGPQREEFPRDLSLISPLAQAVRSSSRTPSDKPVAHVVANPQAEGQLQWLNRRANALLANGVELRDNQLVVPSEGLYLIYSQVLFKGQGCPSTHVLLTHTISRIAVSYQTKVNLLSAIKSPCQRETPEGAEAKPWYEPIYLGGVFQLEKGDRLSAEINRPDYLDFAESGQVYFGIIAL
Voltage-gated inwardly rectifying potassium channel KCNH2 (Homo sapiens), sequence (Q12809 whole entry, looked up): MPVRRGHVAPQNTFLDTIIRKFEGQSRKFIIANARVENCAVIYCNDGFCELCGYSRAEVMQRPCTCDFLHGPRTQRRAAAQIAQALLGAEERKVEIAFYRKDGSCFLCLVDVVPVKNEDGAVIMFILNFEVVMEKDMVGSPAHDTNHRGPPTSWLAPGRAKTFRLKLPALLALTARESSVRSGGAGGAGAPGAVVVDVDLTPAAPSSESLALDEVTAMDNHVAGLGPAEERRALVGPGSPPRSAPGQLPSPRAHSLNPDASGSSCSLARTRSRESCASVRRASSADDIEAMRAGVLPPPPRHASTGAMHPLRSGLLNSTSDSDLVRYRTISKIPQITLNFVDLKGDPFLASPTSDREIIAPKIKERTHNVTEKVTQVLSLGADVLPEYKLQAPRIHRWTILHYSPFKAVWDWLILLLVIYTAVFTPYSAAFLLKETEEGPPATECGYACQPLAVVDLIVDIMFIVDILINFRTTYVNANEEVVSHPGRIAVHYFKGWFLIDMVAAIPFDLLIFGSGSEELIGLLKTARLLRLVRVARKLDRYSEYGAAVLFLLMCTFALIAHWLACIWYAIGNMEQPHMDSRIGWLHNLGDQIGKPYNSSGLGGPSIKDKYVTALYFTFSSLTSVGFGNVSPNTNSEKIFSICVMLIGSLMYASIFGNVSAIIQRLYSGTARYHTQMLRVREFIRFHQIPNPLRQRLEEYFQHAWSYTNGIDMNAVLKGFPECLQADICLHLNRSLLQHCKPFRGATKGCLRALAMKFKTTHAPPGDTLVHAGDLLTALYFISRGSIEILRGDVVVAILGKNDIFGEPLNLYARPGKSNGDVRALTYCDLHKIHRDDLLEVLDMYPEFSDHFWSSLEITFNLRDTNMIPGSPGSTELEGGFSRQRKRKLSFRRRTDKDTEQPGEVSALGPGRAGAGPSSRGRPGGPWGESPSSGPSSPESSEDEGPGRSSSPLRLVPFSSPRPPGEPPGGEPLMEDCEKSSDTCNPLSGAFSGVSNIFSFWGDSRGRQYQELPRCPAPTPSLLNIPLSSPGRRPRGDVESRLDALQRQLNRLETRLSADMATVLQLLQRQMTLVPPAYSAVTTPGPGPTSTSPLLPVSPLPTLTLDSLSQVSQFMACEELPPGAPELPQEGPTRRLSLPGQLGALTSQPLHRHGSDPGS
Retinoic acid receptor RXR-alpha (Homo sapiens), sequence (P19793 whole entry, looked up): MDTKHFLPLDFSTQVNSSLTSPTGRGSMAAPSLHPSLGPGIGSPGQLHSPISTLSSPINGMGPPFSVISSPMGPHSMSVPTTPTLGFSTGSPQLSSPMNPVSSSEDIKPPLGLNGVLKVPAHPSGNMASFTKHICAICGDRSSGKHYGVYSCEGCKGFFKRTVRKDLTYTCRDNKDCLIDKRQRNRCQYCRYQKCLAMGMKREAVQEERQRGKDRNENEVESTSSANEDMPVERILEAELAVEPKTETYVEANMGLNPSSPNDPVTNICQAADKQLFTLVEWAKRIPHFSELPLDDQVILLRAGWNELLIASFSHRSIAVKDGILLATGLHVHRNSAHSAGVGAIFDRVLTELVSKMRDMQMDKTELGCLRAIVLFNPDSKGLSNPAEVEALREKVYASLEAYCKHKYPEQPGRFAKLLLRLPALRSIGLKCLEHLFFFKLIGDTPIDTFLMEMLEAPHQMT
Luciferin 4-monooxygenase (Photinus pyralis), sequence (P08659 whole entry, looked up): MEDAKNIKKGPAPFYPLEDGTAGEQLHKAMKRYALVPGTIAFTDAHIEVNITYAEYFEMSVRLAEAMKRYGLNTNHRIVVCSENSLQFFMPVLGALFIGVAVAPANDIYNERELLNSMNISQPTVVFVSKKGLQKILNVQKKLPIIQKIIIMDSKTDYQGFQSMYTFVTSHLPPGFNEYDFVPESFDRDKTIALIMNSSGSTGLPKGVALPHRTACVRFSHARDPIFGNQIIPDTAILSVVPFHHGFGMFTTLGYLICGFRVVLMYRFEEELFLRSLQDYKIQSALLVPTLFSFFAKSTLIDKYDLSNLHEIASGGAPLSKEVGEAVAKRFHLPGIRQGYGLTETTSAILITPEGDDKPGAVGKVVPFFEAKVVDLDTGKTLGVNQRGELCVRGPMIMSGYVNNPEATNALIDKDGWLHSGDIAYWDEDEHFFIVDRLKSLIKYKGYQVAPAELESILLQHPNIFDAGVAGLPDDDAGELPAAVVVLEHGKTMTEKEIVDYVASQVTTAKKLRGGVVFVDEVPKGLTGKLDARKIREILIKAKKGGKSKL
Nuclear receptor ROR-gamma (Homo sapiens), sequence (P51449 whole entry, looked up): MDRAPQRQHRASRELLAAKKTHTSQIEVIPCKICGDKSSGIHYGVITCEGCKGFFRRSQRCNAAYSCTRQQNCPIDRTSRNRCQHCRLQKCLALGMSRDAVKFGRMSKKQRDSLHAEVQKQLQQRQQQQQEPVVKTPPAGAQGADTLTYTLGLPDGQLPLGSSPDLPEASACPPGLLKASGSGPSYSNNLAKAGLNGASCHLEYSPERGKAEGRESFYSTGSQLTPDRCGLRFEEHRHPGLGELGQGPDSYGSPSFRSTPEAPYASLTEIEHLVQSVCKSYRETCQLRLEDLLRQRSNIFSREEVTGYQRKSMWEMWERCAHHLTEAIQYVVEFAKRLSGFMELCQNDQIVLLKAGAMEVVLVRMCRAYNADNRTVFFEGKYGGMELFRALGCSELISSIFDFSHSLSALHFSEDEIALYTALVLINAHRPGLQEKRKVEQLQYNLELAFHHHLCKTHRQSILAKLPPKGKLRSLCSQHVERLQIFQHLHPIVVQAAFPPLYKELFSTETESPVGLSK
Cytochrome P450 2C9 (Homo sapiens), sequence (P11712 whole entry, looked up): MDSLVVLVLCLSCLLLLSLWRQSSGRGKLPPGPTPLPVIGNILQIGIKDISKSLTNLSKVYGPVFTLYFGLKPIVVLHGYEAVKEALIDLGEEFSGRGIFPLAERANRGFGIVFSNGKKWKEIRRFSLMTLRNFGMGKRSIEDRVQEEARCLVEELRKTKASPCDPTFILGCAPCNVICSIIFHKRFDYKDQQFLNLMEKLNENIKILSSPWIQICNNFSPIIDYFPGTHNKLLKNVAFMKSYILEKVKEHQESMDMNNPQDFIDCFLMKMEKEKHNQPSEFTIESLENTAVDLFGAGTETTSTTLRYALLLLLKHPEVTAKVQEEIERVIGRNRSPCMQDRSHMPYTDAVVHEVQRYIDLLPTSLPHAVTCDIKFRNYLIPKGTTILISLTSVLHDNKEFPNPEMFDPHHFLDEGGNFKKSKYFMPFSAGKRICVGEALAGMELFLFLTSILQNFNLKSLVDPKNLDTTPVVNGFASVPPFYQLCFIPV

SMILES: COC(=O)c1ccccc1C(=O)OC
- max response [1]: -2.9%
- max response [2]: 2.81% (inactive)
- activity change % (negative = inhibition) [3]: 0.995% (inactive) and 14.6% (inactive)
- Potency [4]: inactive
- Potency [5]: inactive
- activation [6]: -1.52% (inactive) and -1.95% (inactive)
- activation [7]: -0.143% (inactive) and 1.34% (inactive)
- outcome [8]: inactive
- activation [9]: 1.37% (inactive) and 0.566% (inactive)
- max response [10]: 0.0123% (inactive) and 4.21% (inactive)
- Potency [11]: inactive
- Potency [12]: inactive
- outcome [13]: inactive
- max response [14]: 8.24% (inactive) and 6.8% (inactive)
- max response [15]: -14.6% (inactive)
- max response [16]: -1.85% (inactive) and 5.33% (inactive)
- outcome [17]: inactive
- Potency [18]: inactive
- Potency [19]: inactive
- Potency [20]: inactive
- max response (KB-3-1): 3.72% (inactive)
- Potency [21]: inactive
- max response [22]: 5.6% (inactive) and 2.87% (inactive)
- outcome [23]: inactive
